The values below come from PubChem BioAssay (EPA / NIEHS).

Calls of active or inactive are those of the source. The calls were made as follows: active = hit-call score of the fitted dose curve at least 0.9, where 1 is the maximum; inactive = score below 0.9.

Read-out in one assay: not listed separately
Briefly: BSK_3C_Vis: BioMAP Diversity Plus: 3C Assay for Morphology Visualization (AID 2283025).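 Also: fitted both ways so gain or loss versus DMSO counts.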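 As to AC50: light microscopy image of cell morphology used as background control.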 The following applies: primary human endothelial cells (HUVEC). An outline of the steps:
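Human umbilical vein endothelial cell morphology was inspected by light microscopy 24 h after chemical dosing; scored bidirectionally relative to DMSO.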
Take `Cc1cccc2ccccc12`: the result was inactive.
Turning to `CCO[Si](CCCNC(N)=O)(OCC)OCC`, the result was inactive.
A word on the AC50: it is the concentration giving half of the maximal activity seen. For `Clc1ccccc1C(c1ccccc1)(c1ccccc1)n1ccnc1`, the AC50 was 14.5 µM (active).
`c1ccc2n[nH]nc2c1`: the outcome was inactive.
Regarding `Cc1ccc(C(C)C)cc1`, the outcome was inactive.
`NC(=O)c1nc(-c2cccc(-c3cc(F)ccc3OCC(F)(F)C(F)(F)F)c2)n[nH]1`: the AC50 is 42.3 µM (active).
Take `NCc1cccc(C2CCN(C(=O)c3ccc(C#Cc4ccccc4F)o3)CC2)c1`: the AC50 was 13.3 µM (active).
Regarding `CCCCOC(=O)CC(CC(=O)OCCCC)(OC(C)=O)C(=O)OCCCC`, the outcome was inactive.
Consider `CN(C)c1ccc(C(=C2C=CC(=[N+](C)C)C=C2)c2ccc(N(C)C)cc2)cc1`, for which the AC50 is 16 µM (active).
For the compound `CCCCCCCC[Si](OCC)(OCC)OCC`, the outcome was inactive.
On the same count and under the same terms, the result for `Cc1occc1C(=O)Nc1ccc(C(=O)N2CCC(F)(F)/C(=C\C(=O)N3CCC(N4CCCCC4)CC3)c3ccccc32)cc1` reads “inactive”.
Regarding `Cc1c2ccccc2c(C)c2c1ccc1ccccc12`, the AC50 was 13.7 µM (active).
Turning to `O=C=NCCCCCCN=C=O`, the outcome was inactive.
As for `Cc1oc2c(NC(=O)c3c(Cl)cccc3Cl)cccc2c1C(C)(C)O`, the AC50 is 20.7 µM (active).
Take `O=CCCCC=O`: the outcome was inactive.
In the case of `CC[C@H](NC(=O)c1cc(F)ccc1NS(=O)(=O)c1cccc2cccnc12)c1ccccc1`, the outcome was inactive.
As for `CC(C)(C)c1cc(/C=C2\SC(N)=NC2=O)cc(C(C)(C)C)c1O`, the AC50 was 16.3 µM (active).
Consider `CCCCCCCCCC(=O)O`, for which the result was inactive.
As to `CC(C)(C)c1csc(-c2cc3cc(OCc4ccccc4CC(=O)O)ccc3o2)n1`, the result was inactive.
Consider `CCN(Cc1cccnc1)C(=O)c1cccc(Cl)c1[C@]1(C)C(=O)N(Cc2ccc(OC)cc2OC)c2ccc(Cl)cc21`, for which the AC50 is 4.34 µM (active).
Consider `CCN(CC)C(=O)c1cc(S(=O)(=O)Cc2ccccc2)c(N2CCC(c3ccccc3)CC2)cc1N(CC)CCN(C)C`, for which the AC50 is 6.48 µM (active).
For `O=C1O[C@H]([C@@H](O)CO)C(O)=C1O`, the result was inactive.
Same read-out and setting: the same measure for `CN1C(=O)CC[C@H]1c1cccnc1`: “inactive”; for `Cc1cn([C@H]2C[C@H](N=[N+]=[N-])[C@@H](CO)O2)c(=O)[nH]c1=O`: “inactive”; for `O=c1ccc2ccccc2o1`: “inactive”.
As to `COc1cc(C(=O)NC2CCN(C)CC2)ccc1Nc1ncc2c(n1)N(C1CCCC1)CC(F)(F)C(=O)N2C`, the AC50 is 18.6 µM (active).
`CC(O)CC(C)(C)O` (stereo unspecified): the outcome was inactive.
As for `CC(=O)N1CCN(c2ccc(OC[C@H]3CO[C@](Cn4ccnc4)(c4ccc(Cl)cc4Cl)O3)cc2)CC1`, the AC50 is 37.5 µM (active).
On the same count and under the same terms, the result for `O=c1[nH]sc2ccccc12` reads 5.31 µM (active).
On to `CC/C(=C(/CC)c1ccc(O)cc1)c1ccc(O)cc1`, for which the AC50 is 8.57 µM (active).
In the case of `CCCCCc1ccc(N)cc1`, the outcome was inactive.
With `CN(C)C(=O)C1(N2CCCCC2)CCN(CC[C@@]2(c3ccc(Cl)c(Cl)c3)CN(C(=O)c3ccccc3)CCO2)CC1`, the AC50 is 12.5 µM (active).
As to `O=C(O)c1ccccc1C(=O)OCc1ccccc1`, the outcome was inactive.
`CCCC(=O)OCCC(C)C`: the result was inactive.
For the compound `CN(C[C@@H](CC[N+]12CCC(C3CCCCC3)(CC1)CC2)c1ccc(Cl)c(Cl)c1)C(=O)c1cc(C(F)(F)F)cc(C(F)(F)F)c1`, the AC50 was 13.3 µM (active).
Turning to `CCN(Cc1cccc(S(=O)(=O)O)c1)c1ccc(C(=C2C=CC(=[N+](CC)Cc3cccc(S(=O)(=O)O)c3)C=C2)c2ccccc2S(=O)(=O)[O-])cc1`, the outcome was inactive.
Regarding `O=C(O)Cc1cc(I)c(Oc2ccc(O)c(I)c2)c(I)c1`, the AC50 is 14.5 µM (active).

Read-out in the next assay: Pselectin, SELP (gene 6403)
As to the kind of experiment: BSK_4H_Pselectin: BioMAP Diversity Plus: 4H Assay for Pselectin Biomarker Activity (AID 2283026). As to conditions: primary human endothelial cells (HUVEC); actives raise or lower the signal. The procedure, abridged: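 Primary human umbilical vein endothelial cells were treated 24 h, and cell-surface P-selectin was then quantified by ELISA. Bidirectional fit versus DMSO; cytotoxicity checked in parallel cultures by SRB total-protein staining.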
Take `Cc1cccc2ccccc12`: the outcome was inactive.
Turning to `NCc1cccc(C2CCN(C(=O)c3ccc(C#Cc4ccccc4F)o3)CC2)c1`, the AC50 is 13.3 µM (active).
Take `CCCCOC(=O)CC(CC(=O)OCCCC)(OC(C)=O)C(=O)OCCCC`: the outcome was inactive.
Turning to `CCCCCCCC[Si](OCC)(OCC)OCC`, the outcome was inactive.
For `Cc1oc2c(NC(=O)c3c(Cl)cccc3Cl)cccc2c1C(C)(C)O`, the AC50 was 13.2 µM (active).
With `O=CCCCC=O`, the AC50 is 30.7 µM (active).
In the case of `CC(C)(C)c1csc(-c2cc3cc(OCc4ccccc4CC(=O)O)ccc3o2)n1`, the AC50 is 18.7 µM (active).
The same measure, in the same setting: the same measure for `CCN(Cc1cccnc1)C(=O)c1cccc(Cl)c1[C@]1(C)C(=O)N(Cc2ccc(OC)cc2OC)c2ccc(Cl)cc21`: 4.73 µM (active).
Turning to `CCN(CC)C(=O)c1cc(S(=O)(=O)Cc2ccccc2)c(N2CCC(c3ccccc3)CC2)cc1N(CC)CCN(C)C`, the AC50 is 7.87 µM (active).
In the case of `Cc1cn([C@H]2C[C@H](N=[N+]=[N-])[C@@H](CO)O2)c(=O)[nH]c1=O`, the outcome was inactive.
As for `O=c1ccc2ccccc2o1`, the outcome was inactive.
For the compound `COc1cc(C(=O)NC2CCN(C)CC2)ccc1Nc1ncc2c(n1)N(C1CCCC1)CC(F)(F)C(=O)N2C`, the AC50 was 3.57 µM (active).
As to `CC(O)CC(C)(C)O` (stereo unspecified), the outcome was inactive.
On to `CC(=O)N1CCN(c2ccc(OC[C@H]3CO[C@](Cn4ccnc4)(c4ccc(Cl)cc4Cl)O3)cc2)CC1`, for which the AC50 was 14.8 µM (active).
Regarding `O=c1[nH]sc2ccccc12`, the AC50 is 5.54 µM (active).
Same read-out and setting: the same measure for `CC/C(=C(/CC)c1ccc(O)cc1)c1ccc(O)cc1`: 20 µM (active); for `CN(C)C(=O)C1(N2CCCCC2)CCN(CC[C@@]2(c3ccc(Cl)c(Cl)c3)CN(C(=O)c3ccccc3)CCO2)CC1`: 15.6 µM (active).
With `CN(C[C@@H](CC[N+]12CCC(C3CCCCC3)(CC1)CC2)c1ccc(Cl)c(Cl)c1)C(=O)c1cc(C(F)(F)F)cc(C(F)(F)F)c1`, the AC50 is 29.2 µM (active).
Turning to `O=C(O)Cc1cc(I)c(Oc2ccc(O)c(I)c2)c(I)c1`, the result was inactive.
